In PubChem BioAssay (NCATS):
Inconclusive results are not listed. Activity calls are given as the source filed them. Unless noted, the call rests on the fitted dose curve; in most records, active means well fitted curve in the direction sought with a large enough effect; inconclusive means small, poorly fitted or top-dose-only effect, or another doubt; inactive means no such curve, though single readings can be large; an effect the other way counts as inactive or inconclusive.

Legend:
[1] = target: Ubiquitin carboxyl-terminal hydrolase 1 (Homo sapiens) (UniProt O94782); assay: Inhibitors of USP1/UAF1: Pilot qHTS (AID 504865);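 further: rhodamine fluorescence freed from ubiquitin-rhodamine substrate followed over time; top concentration of the series differs between compounds; nearly all actives have a fitted effect of over 35% in size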
Sequence of Ubiquitin carboxyl-terminal hydrolase 1 (Homo sapiens) (O94782 whole entry, looked up): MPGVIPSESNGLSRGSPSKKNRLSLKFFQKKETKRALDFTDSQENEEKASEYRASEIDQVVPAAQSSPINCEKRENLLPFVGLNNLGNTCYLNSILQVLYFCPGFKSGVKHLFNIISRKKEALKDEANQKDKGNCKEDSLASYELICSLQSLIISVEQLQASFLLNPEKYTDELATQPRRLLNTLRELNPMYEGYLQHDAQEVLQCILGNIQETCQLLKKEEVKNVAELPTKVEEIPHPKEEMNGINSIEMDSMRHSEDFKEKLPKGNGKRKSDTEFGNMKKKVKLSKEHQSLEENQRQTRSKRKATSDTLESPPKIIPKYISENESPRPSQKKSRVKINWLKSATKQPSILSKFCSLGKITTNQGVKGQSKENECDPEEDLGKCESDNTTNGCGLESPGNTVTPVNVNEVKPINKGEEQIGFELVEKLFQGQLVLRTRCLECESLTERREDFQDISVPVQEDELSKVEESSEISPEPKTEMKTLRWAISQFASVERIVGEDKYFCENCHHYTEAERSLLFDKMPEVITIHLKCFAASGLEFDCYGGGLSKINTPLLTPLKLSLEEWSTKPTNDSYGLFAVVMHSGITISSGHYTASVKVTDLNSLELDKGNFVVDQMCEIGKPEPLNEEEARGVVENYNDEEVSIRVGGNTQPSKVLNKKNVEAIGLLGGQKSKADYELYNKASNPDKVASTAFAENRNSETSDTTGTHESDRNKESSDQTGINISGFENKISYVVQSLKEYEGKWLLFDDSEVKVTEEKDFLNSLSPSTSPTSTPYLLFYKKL
Outline: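 1nM USP1/UAF1 + cpd, 15 min RT; start w/ Ub-Rho 150nM final; kinetic FL 480/540 nm, 6 reads q60 s. Buffer 50mM HEPES pH 7.8, 0.5mM EDTA, 1mM TCEP, 0.01% Tween-20, 0.1 mg/ml BSA.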

[2] = S16 Schwann cell viability assay (CellTiter-Glo assay) (AID 624031);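 further: cellular ATP luminescence as a viability measure; nearly all actives have a fitted effect of over 70% in size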
Outline: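 CellTiter-Glo ATP luminescence counter-screen in untransfected S16 rat Schwann cells, 24h compound exposure at 37 degree Celsius after overnight seeding (500-750 cells/well); response scaled between cell-free wells and DMSO (0% activity), curves classed by r2 and magnitude.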

[3] = S16 Schwann cell PMP22 intronic element firefly luciferase assay (AID 624032); further: nearly all actives have a fitted effect of over 30% in size
Outline: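 Rat S16 Schwann cells stably carrying a PMP22 intronic element-driven Fluc reporter were seeded overnight, then exposed to compounds for 24 h at 37 °C. Luminescence was normalized to PTC124 (positive control) and DMSO (0% activity).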

[4] = S16 Schwann cell PMP22 intronic element beta-lactamase assay (AID 624044; calls by dose curve; further: nearly all actives have a fitted effect of over 15% in size); conditions: S16 rat Schwann cells, PMP22 element beta-lactamase FRET, 24 h; ratio activity, negative = inhibition: at 38.3 µM (top of the series)
Outline: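 Beta-lactamase reporter under a PMP22 intronic regulatory element in stable S16 rat Schwann cells; 24 h compound exposure. 460 nm blue signal normalized between DMSO (0%) and potassium clavulanate, with 535 nm FRET tracking viability; curves classed by r2 and response.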

DIV14 = assay: qHTS profiling for inhibitors of Plasmodium falciparum proliferation (AID 504749); further: nearly all actives have a fitted effect of over 60% in size; conditions: P. falciparum in erythrocytes, SYBR Green DNA, 72 h; series mostly up to 28.7 µM
Outline: (§1)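 Fluorescence of SYBR Green-bound parasite DNA, read at 485/535 nm, served as the growth measure. Infected erythrocytes were cultured with compound 72 h; artemisinin (0.29 uM) and DMSO wells defined the normalization range.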

DIV17 = assay: as above; conditions: P. falciparum in erythrocytes, SYBR Green DNA, 72 h; series mostly up to 28.7 µM
Outline: as §1

[5] = target: Luciferin 4-monooxygenase (Photinus pyralis) (UniProt P08659); assay: Biochemical firefly luciferase enzyme assay for NPC (AID 624030);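 further: purified P. pyralis luciferase at 10 nM with luciferin and ATP substrate; nearly all actives have a fitted effect of over 70% in size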
Sequence of Luciferin 4-monooxygenase (Photinus pyralis) (P08659 whole entry, looked up): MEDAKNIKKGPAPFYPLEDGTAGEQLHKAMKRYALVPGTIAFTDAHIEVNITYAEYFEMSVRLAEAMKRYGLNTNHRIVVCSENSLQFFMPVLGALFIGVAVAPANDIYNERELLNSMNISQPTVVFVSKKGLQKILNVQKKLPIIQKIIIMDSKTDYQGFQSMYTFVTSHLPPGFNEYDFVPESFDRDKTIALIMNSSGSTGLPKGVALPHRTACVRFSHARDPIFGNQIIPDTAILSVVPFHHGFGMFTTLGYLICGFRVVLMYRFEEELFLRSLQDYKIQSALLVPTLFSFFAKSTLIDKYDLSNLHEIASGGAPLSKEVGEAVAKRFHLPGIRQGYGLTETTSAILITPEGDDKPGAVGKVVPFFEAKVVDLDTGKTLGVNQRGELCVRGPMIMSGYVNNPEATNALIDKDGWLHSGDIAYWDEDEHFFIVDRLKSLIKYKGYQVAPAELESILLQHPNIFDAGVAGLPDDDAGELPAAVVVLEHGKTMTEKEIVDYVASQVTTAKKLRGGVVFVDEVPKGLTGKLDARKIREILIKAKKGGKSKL
Outline: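 Counter-screen for direct inhibition of the luciferase enzyme by approved-drug library compounds, run at 10 nM enzyme in 50 mM Tris acetate (final). Luminescence was read within 5 min of enzyme-buffer addition and normalized to PTC124 versus DMSO (0%).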

[6] = target: Cytochrome P450 3A4 (Homo sapiens) (UniProt P08684); assay: qHTS Assay for Inhibitors and Substrates of Cytochrome P450 3A4 (AID 884); further: nearly all actives have a fitted effect of over 50% in size
Sequence of Cytochrome P450 3A4 (Homo sapiens) (P08684 whole entry, looked up): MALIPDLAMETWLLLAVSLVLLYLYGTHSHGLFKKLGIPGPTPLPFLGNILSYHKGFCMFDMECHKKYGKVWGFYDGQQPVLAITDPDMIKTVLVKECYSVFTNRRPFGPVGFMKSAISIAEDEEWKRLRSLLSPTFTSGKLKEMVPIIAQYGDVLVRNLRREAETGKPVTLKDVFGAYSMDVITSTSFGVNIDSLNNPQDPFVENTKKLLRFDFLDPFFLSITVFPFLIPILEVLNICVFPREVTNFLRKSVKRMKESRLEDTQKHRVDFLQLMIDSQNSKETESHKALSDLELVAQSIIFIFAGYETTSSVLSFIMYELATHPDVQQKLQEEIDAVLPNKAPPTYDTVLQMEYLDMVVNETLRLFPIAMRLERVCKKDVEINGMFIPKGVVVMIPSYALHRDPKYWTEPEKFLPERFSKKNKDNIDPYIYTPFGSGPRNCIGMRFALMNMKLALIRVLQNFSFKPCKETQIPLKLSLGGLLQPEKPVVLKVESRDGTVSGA
Outline: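 Luminescent readout of luciferin produced by CYP3A4 (20 nM) dealkylation of Luciferin-PPXE, 25 uM (its KM). NADPH-driven reaction ran 60 min at RT after 10 min compound preincubation; data scaled to 57 uM ketoconazole as 100% inhibition.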

[7] = Confirmation and Secondary Assay for Modulators of Hemoglobin Beta Chain Splicing at IVS2 654 locus (AID 910);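 further: per-well total GFP intensity by laser scanning cytometry after 2-day treatment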
Outline: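 HeLa cells stably carrying EGFP interrupted by mutant beta-globin IVS2-654 intron (CMV-driven) were treated with compound for 2 days at 37C; corrected splicing was scored as total peak GFP intensity per well (488 nm excitation, 500-520 nm emission).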

[8] = Confirmation and Secondary Assay for Modulators of Hemoglobin Beta Chain Splicing at IVS2 705 locus (AID 930);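 further: HeLa cells stably expressing the EGFP-705 splicing reporter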
Outline: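 Restored EGFP fluorescence after 2-day compound exposure reports splicing correction in IVS2-705 EGFP reporter HeLa cells; positive control was 500 nM splice-blocking PNA oligo. Signal measured as well total peak GFP intensity (488 nm excitation).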

Measured: Potency

CCN(CC)C(=O)Nc1ccc(OC[C@H](O)CNC(C)(C)C)c(C(C)=O)c1
inactive: [1] | [2] | [3] | [4] | DIV14 | DIV17

CCCCCCCCCCCCCCCC(=O)OCC(COP(=O)(O)OCC[N+](C)(C)C)OC(=O)CCCCCCCCCCCCCCC (centres undefined)
not listed: [6] | [7] | [8]
inactive: all other assays above

O=[N+]([O-])O[C@H]1CO[C@H]2[C@@H]1OC[C@H]2O
not listed: [6] | [7] | [8]
inactive: all other assays above

CC(O)C(N)C(=O)O (centres undefined)
not listed: [6] | [7] | [8]
inactive: all other assays above

C=C(NCc1ccccc1)c1ccccc1O
inactive: [1] | [2] | [3] | [4] | DIV14 | DIV17

CCCC[C@H](O)c1ccccc1
inactive: [1] | [2] | [3] | [4] | DIV14 | DIV17

OCCN1CC(O)C(O)C(O)C1CO (centres undefined)
not listed: [3]
inactive: all other assays above

CC(=O)NC1[C@H](O)C[C@@](O)(C(=O)O)O[C@H]1[C@H](O)[C@H](O)CO (some centres undefined)
inactive: [1] | [2] | [3] | [4] | DIV14 | DIV17

Cc1cn([C@H]2CC(F)[C@@H](CO)O2)c(=O)[nH]c1=O (some centres undefined)
inactive: [1] | [2] | [3] | [4] | DIV14 | DIV17

O=C1CC[C@H](C(=O)N[C@@H]2C[C@H]2c2ccccc2)N1
not listed: [6] | [7] | [8]
inactive: all other assays above

CC(=O)OCC(=O)[C@@]1(O)CCC2C3CCC4=CC(=O)C=CC4(C)C3C(O)C[C@]21C (some centres undefined)
inactive: all assays above

O=C1NC(=O)C2C3C=CC(C3)C12 (centres undefined)
inactive: [1] | [5] | [3] | [4] | DIV14 | DIV17

Cc1cnc(C(=O)O)cn1
inactive: [1] | [2] | [3] | [4] | DIV14 | DIV17
